The values that follow come from ChEMBL document CHEMBL1961873, “Compounds: GSK PKIS; Assays: Nanosyn kinase panel” (2012).

The target of experiment [1] is Serine/threonine-protein kinase MARK2 (Homo sapiens) (UniProt Q7KZI7). The conditions noted are these: at 1 µM.
Experiment [2] concerns the target PAS domain-containing serine/threonine-protein kinase (Homo sapiens) (UniProt Q96RG2). The conditions noted are these: at 0.1 µM.
Experiment [3] has the same target. The conditions noted are these: at 1 µM.
In experiment [4] the target is Phosphorylase b kinase gamma catalytic chain, skeletal muscle/heart isoform (Homo sapiens) (UniProt Q16816). Conditions: at 0.1 µM.
Sequence of Phosphorylase b kinase gamma catalytic chain, skeletal muscle/heart isoform (Homo sapiens) (Q16816 whole entry, looked up, canonical isoform): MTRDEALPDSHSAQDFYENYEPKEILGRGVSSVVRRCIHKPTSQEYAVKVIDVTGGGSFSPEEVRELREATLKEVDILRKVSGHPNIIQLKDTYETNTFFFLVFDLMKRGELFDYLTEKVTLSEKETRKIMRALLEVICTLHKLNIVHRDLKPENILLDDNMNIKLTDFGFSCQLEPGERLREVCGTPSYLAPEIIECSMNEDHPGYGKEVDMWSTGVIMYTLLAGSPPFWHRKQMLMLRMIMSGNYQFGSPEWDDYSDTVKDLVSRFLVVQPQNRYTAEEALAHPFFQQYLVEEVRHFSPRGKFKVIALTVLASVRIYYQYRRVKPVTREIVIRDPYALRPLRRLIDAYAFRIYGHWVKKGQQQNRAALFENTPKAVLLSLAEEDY
Experiment [5] has the same target. Conditions: at 1 µM.
For experiment [6], the target named is T1, Phosphorylase b kinase gamma catalytic chain, liver/testis isoform (Homo sapiens) (UniProt P15735).
T1 sequence (whole entry): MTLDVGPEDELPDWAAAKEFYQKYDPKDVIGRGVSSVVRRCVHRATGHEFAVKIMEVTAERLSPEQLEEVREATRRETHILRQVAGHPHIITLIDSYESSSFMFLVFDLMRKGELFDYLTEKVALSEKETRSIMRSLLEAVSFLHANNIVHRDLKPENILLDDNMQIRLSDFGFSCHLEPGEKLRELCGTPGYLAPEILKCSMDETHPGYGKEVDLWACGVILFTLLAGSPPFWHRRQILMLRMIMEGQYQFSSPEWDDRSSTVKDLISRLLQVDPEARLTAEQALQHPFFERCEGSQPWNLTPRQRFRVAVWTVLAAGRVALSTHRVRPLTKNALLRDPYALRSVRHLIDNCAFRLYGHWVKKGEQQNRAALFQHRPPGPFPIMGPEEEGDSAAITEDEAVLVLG
The conditions noted are these: at 0.1 µM.

The target in experiment [7] is T1, Phosphorylase b kinase gamma catalytic chain, liver/testis isoform (Homo sapiens). Conditions: at 1 µM.
Experiment [8] concerns the target Serine/threonine-protein kinase pim-1 (Homo sapiens) (UniProt P11309). The conditions noted are these: at 0.1 µM.
For experiment [9] the target is unchanged. Conditions: at 1 µM.
Experiment [10] concerns the target Serine/threonine-protein kinase pim-2 (Homo sapiens) (UniProt Q9P1W9). The conditions noted are these: at 0.1 µM.
Experiment [11] shares this target. The conditions noted are these: at 1 µM.
The target in experiment [12] is Serine/threonine-protein kinase pim-3 (Homo sapiens) (UniProt Q86V86). Conditions: at 0.1 µM.
Experiment [13] shares this target. Conditions: at 1 µM.
The target in experiment [14] is T2, MAP kinase-activated protein kinase 5 (Homo sapiens) (UniProt Q8IW41).
T2 sequence (whole entry): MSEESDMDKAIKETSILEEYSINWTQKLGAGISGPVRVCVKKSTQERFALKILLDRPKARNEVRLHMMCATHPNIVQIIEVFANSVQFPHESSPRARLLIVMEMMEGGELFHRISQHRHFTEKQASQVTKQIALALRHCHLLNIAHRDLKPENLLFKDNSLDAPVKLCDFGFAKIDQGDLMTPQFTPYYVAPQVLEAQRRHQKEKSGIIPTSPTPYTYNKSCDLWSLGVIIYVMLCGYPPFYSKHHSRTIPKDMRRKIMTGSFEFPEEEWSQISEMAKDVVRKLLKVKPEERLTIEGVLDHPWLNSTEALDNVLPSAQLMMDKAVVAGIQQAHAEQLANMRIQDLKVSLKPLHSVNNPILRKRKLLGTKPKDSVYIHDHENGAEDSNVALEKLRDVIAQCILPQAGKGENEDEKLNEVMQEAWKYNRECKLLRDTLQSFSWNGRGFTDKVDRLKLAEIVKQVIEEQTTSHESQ
The conditions noted are these: at 0.1 µM.

The target in experiment [15] is T2, MAP kinase-activated protein kinase 5 (Homo sapiens). The conditions noted are these: at 1 µM.
The target in experiment [16] is Serine/threonine-protein kinase SIK1 (Homo sapiens) (UniProt P57059). Conditions: at 0.1 µM.
Sequence of Serine/threonine-protein kinase SIK1 (Homo sapiens) (P57059 whole entry): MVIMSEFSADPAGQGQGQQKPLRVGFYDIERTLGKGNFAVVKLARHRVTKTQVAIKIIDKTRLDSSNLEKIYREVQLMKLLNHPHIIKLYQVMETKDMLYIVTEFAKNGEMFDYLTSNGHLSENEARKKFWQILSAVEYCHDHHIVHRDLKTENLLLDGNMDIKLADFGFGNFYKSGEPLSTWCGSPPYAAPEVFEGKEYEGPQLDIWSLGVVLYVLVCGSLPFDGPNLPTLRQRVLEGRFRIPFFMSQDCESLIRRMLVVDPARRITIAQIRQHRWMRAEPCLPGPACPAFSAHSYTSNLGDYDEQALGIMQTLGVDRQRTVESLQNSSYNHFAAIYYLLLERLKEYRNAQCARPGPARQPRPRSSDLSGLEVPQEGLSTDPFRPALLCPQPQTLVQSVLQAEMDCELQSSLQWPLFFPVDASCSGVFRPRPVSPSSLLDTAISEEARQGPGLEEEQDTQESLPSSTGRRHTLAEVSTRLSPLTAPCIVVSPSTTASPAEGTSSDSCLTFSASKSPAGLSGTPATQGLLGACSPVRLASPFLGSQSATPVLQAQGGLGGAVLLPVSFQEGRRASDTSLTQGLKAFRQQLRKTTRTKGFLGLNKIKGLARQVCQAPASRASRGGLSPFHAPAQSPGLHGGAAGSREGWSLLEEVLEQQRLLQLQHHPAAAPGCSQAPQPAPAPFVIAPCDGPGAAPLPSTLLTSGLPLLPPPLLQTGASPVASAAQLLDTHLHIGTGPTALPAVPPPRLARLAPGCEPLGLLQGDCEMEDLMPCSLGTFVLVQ
The target is the same in experiment [17]. Conditions: at 1 µM.
Experiment [18] addresses Serine/threonine-protein kinase SIK2 (Homo sapiens) (UniProt Q9H0K1). The conditions noted are these: at 0.1 µM.
Experiment [19] has the same target. Conditions: at 1 µM.
For experiment [20], the target named is T3, Serine/threonine-protein kinase TBK1 (Homo sapiens) (UniProt Q9UHD2).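 Also: values are the mean TBK1 inhibition, taken from the GSK PKIS screening data.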
T3 sequence (whole entry): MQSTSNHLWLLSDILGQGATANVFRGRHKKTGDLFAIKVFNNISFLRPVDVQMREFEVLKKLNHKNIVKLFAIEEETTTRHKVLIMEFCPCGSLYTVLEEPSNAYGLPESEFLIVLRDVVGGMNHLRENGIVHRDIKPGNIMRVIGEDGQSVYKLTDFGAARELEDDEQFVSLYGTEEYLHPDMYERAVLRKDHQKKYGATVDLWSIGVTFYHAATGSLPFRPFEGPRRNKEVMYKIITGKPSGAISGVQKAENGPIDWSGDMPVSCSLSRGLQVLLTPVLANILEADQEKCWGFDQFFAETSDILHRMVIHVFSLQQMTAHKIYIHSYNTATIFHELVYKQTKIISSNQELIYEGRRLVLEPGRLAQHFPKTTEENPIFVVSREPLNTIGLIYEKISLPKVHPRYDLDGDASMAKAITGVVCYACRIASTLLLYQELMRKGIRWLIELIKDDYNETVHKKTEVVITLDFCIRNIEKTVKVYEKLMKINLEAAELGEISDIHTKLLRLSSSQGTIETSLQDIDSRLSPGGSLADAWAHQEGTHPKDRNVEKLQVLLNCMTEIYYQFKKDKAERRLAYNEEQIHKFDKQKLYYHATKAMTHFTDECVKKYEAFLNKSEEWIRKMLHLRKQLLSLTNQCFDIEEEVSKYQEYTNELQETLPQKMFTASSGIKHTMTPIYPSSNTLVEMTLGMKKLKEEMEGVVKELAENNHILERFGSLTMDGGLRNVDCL
The conditions noted are these: at 0.1 µM.

Sequence of Serine/threonine-protein kinase pim-2 (Homo sapiens) (Q9P1W9 whole entry, looked up): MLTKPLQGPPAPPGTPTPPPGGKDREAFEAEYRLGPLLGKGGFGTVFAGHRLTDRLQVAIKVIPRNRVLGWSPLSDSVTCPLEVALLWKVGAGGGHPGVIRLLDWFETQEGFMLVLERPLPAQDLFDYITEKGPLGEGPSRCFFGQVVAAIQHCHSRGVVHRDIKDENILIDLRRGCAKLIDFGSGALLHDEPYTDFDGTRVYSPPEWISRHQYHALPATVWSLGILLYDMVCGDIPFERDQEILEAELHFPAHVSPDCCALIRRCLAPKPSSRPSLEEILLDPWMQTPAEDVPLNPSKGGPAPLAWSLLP
Sequence of Serine/threonine-protein kinase MARK2 (Homo sapiens) (Q7KZI7 whole entry, the tested form may be a part): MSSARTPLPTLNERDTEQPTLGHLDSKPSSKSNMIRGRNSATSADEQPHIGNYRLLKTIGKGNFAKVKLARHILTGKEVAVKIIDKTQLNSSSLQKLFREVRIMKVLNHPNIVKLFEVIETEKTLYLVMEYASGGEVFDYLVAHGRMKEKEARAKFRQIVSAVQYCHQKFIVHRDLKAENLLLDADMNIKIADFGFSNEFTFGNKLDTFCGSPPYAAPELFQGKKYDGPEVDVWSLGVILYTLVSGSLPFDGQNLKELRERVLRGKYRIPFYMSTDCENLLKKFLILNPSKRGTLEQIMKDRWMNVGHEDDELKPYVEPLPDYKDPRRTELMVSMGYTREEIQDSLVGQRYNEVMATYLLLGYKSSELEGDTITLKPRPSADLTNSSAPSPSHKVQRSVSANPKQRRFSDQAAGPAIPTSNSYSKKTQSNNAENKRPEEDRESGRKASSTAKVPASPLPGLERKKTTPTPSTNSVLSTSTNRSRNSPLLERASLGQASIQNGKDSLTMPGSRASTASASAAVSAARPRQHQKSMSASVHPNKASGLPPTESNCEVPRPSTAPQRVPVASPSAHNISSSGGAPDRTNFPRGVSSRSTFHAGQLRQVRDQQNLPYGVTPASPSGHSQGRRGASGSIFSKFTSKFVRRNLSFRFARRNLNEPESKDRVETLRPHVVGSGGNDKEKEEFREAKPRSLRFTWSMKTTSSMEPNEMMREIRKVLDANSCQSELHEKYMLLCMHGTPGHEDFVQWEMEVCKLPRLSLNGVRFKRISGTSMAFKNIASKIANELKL
Sequence of PAS domain-containing serine/threonine-protein kinase (Homo sapiens) (Q96RG2 whole entry, the tested form may be a part): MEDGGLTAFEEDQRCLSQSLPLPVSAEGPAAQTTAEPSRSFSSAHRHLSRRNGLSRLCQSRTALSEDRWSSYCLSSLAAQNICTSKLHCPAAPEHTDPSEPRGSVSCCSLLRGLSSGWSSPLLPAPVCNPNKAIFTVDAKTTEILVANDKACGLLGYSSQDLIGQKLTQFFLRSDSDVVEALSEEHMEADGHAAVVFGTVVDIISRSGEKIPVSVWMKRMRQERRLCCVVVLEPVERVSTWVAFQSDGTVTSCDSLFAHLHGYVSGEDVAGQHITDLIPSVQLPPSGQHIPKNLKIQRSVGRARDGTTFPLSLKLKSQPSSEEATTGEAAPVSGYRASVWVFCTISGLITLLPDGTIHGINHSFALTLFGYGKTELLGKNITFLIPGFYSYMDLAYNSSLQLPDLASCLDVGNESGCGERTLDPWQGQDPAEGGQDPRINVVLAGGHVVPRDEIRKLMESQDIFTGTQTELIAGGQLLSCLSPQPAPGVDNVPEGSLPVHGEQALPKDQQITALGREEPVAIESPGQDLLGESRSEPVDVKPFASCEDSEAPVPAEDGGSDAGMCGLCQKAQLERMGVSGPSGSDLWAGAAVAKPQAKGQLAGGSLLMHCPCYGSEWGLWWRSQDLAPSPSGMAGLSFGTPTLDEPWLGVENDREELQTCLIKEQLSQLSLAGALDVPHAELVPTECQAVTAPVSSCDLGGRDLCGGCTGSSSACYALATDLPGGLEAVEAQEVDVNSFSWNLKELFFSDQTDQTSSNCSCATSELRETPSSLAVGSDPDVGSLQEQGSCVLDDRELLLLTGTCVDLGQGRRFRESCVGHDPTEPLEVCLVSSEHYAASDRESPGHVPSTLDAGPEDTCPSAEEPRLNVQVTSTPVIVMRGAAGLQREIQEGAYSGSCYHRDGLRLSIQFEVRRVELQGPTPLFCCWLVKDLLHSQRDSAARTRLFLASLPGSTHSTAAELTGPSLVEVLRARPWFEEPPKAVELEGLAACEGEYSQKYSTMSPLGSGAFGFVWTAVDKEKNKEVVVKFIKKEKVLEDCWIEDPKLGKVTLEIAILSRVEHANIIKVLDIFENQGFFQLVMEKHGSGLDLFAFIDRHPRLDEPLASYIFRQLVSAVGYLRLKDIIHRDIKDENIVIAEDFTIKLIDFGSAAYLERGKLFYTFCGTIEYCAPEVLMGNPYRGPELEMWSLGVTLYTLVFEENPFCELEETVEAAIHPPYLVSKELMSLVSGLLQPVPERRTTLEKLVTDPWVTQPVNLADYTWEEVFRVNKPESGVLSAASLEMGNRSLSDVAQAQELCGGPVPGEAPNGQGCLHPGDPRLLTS
Sequence of Serine/threonine-protein kinase SIK2 (Homo sapiens) (Q9H0K1 whole entry, looked up): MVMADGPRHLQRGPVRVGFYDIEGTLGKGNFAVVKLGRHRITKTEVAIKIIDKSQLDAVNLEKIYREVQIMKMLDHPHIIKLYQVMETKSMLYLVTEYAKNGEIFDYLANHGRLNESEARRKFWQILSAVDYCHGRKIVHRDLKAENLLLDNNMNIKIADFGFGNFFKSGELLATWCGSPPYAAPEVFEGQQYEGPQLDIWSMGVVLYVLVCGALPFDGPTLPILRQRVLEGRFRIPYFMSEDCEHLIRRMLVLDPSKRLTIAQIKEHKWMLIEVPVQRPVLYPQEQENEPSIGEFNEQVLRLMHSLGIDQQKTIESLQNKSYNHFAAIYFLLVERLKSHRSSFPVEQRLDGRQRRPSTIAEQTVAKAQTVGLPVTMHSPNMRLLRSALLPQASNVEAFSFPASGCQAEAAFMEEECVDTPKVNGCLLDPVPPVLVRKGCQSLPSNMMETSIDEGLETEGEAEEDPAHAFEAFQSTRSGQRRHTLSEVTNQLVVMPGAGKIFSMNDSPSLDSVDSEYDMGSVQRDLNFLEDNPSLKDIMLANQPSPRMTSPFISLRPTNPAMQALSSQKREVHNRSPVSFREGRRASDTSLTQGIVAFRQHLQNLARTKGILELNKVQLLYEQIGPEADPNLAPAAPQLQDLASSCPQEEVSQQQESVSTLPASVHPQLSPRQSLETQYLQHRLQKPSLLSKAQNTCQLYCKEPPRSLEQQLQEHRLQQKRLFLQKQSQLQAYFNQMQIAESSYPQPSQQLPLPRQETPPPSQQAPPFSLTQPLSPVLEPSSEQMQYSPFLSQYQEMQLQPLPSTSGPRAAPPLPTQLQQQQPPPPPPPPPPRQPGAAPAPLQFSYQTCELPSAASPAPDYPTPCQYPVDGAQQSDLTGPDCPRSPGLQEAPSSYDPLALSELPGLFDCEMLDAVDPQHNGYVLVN

The inhibition is the relative decrease from the control value, in per cent. Regarding `CCn1c(-c2nonc2N)nc2cncc(C(=O)NCCNC)c21`, the inhibition amounted to 14% in experiment [1]; 0.06% in experiment [2]; 3.5% in experiment [3]; 4.55% in experiment [4]; 7.35% in experiment [5]; 5.01% in [6]. For the same compound, the inhibition in experiment [7] worked out at 6.69%; in [8], 46.4%; in experiment [9], 87%; in experiment [10], 1.81%; in [11], 18.8%; in [12], 26.3%. The inhibition in experiment [13] is 69.3%; in experiment [14] it was 1.39%; in experiment [15], 1.58%; in experiment [16], 3.17%; in [17], 9.07%; in [18] it was 2.51%. Also, the inhibition came out at 6.02% in experiment [19] and 4.08% in experiment [20].

For `CS(=O)(=O)CCNCc1ccc(-c2ccc3ncnc(Nc4ccc(OCc5ccccc5)cc4)c3c2)o1`, the inhibition came to 1.67% in [1]; 0.96% in experiment [2]; 0.95% in [3]; 4.83% in experiment [4]; 4.75% in experiment [5]; 4.78% in experiment [6]. Also, the inhibition in [7] came to 4.2%; in experiment [8], 1.47%; in experiment [9] it was 1.03%; in [10] it was 0.19%; in experiment [11] it was 0.74%; in experiment [12], 0.79%. In addition, the inhibition in experiment [13] stood at 1.6%; in experiment [14], 1.45%; in [15], 1.42%; in experiment [16] it was 4.11%; in experiment [17] it was 9.04%; in [18], 3.65%. The inhibition in experiment [19] came out at 6.41%; in [20] it was 3.64%.

Turning to `O=C1Nc2ccccc2/C1=C1\CCc2cc(O)ccc21`, the inhibition is 24% in experiment [1]; 0.2% in [2]; -1.25% in [3]; 9.05% in experiment [4]; 40.6% in [5]; 6.64% in [6]. Also, the inhibition is 9.59% in [7]; 2.37% in experiment [8]; 10.2% in [9]; -0.2% in [10]; 1.46% in [11]; -1.28% in experiment [12]. Moreover, the inhibition was determined as 3.83% in experiment [13]; 1.7% in experiment [14]; 2.07% in experiment [15]; 2.74% in experiment [16]; 18.1% in experiment [17]; 5.12% in experiment [18]. Also, the inhibition in experiment [19] is 21%; in [20] it was 1.68%.

As to `COc1cc(N2CCN(C(C)C)CC2)ccc1Nc1nc(Nc2cccc(F)c2C(=O)O)c2cc[nH]c2n1`, the inhibition in [1] came out at 3.36%; in experiment [2], 0.65%; in [3] it was 0.52%; in [4], 8.07%; in [5], 39.8%; in experiment [6], 6.18%. The inhibition in experiment [7] is 19.9%; in [8], -0.13%; in experiment [9], 1.42%; in [10], 0.01%; in experiment [11], 0.53%; in [12] it was 1%. Further, the inhibition turned out to be 5.92% in experiment [13]; 1.35% in [14]; 2.28% in [15]; 2.77% in [16]; 7.48% in experiment [17]; 5.27% in [18]. Also, the figures for the inhibition in [19] and in experiment [20] were 4.22% and 4.45%, respectively.

In the case of `CN1CCC(n2cnc(-c3ccc(F)cc3)c2-c2ccnc(NCCO)n2)CC1`, the inhibition in [1] was -0.08%; in [2], 0.82%; in [3], 0.93%; in experiment [4], 2.34%; in experiment [5], 5.88%; in experiment [6], 4.56%. The inhibition in experiment [7] is 7.31%; in [8], 0.34%; in experiment [9], 1.55%; in [10], 0.95%; in experiment [11] it was 2.65%; in [12] it was 1.55%. Besides, the inhibition in experiment [13] is 5.22%; in [14], 1.7%; in experiment [15], 4.06%; in experiment [16] it was 2.04%; in experiment [17] it was 6.87%; in experiment [18] it was 4.44%. The inhibition in experiment [19] is 16.6%; in experiment [20] it was -0.04%.

In the case of `c1ccc(-c2n[nH]cc2-c2ccnc(-c3ccc(OCCn4ccnc4)cc3)c2)nc1`, the inhibition in experiment [1] is -0.66%; in experiment [2], -0.73%; in [3] it was -0.48%; in experiment [4], 2.85%; in experiment [5], 6.86%; in experiment [6] it was -0.35%. Moreover, the inhibition in experiment [7] was 3.4%; in experiment [8], 0.32%; in experiment [9], 0.45%; in experiment [10], 0.56%; in experiment [11] it was 0.26%; in experiment [12] it was 0.51%. The inhibition in experiment [13] was 0.09%; in experiment [14], 0.48%; in [15], 1.25%; in experiment [16], 1.64%; in experiment [17], 6.26%; in experiment [18], 0.8%. Also, the inhibition in experiment [19] worked out at 10%; in experiment [20] it was 0.6%.

On to `c1cnn2ncc(-c3ccnc(NCCCN4CCOCC4)n3)c2c1`, for which the inhibition in [1] is -1.01%; in experiment [2], -1.6%; in [3] it was -2.98%; in [4], 4.51%; in experiment [5] it was 4.16%; in experiment [6] it was 4.4%. The inhibition was 2.46% in [7]; -0.24% in [8]; 1.23% in experiment [9]; -0.27% in [10]; -1.06% in experiment [11]; -0.56% in [12]. Moreover, the inhibition in experiment [13] is -0.85%; in experiment [14], 1.09%; in experiment [15], 1.07%; in [16] it was 3.47%; in experiment [17], 6.56%; in [18] it was 3.35%. In addition, the values for the inhibition in [19] and in experiment [20] were 2.87% and 0.82%, respectively.
